In ChEMBL document CHEMBL5598561, “ASAP - In vitro binding kinetics” (2024):

Target: Nonstructural protein 3 (Zika virus) (UniProt A0A024AXB9)
Settings: PRVABC59, Concentration 10.0 uM

Chain of Nonstructural protein 3 (Zika virus) (A0A024AXB9 as listed by the source): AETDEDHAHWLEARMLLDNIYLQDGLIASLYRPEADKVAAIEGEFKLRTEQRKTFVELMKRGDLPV

## NCc1ccc(NC(=O)c2cc(Cl)cc3[nH]ncc23)cc1
Immobilization level 3900.0 pg/mm2, Rmax 39.0 pg/mm2, ka 344993.29 M-1s-1, kd 2.713 1/s
  pKD: 5.11
Immobilization level 4900.0 pg/mm2, Rmax 52.0 pg/mm2, ka 210233.557 M-1s-1, kd 2.157 1/s
  pKD: 4.99
Immobilization level 5500.0 pg/mm2, Rmax 46.0 pg/mm2, ka 296422.165 M-1s-1, kd 2.251 1/s
  pKD: 5.12
Immobilization level 10000.0 pg/mm2, Rmax 40.0 pg/mm2, ka 241734.917 M-1s-1, kd 1.766 1/s
  pKD: 5.14
Immobilization level 12000.0 pg/mm2, Rmax 57.0 pg/mm2, ka 217368.509 M-1s-1, kd 1.551 1/s
  pKD: 5.15
Immobilization level 13000.0 pg/mm2, Rmax 45.0 pg/mm2, ka 247269.193 M-1s-1, kd 1.32 1/s
  pKD: 5.27

## O=C(NCC1CCOCC1)[C@H](Nc1ccc2c(c1)CNC2)c1cc(Cl)cc2[nH]ncc12
Immobilization level 10000.0 pg/mm2, Rmax 24.0 pg/mm2, ka 732529.674 M-1s-1, kd 0.501 1/s
  pKD: 6.17
Immobilization level 12000.0 pg/mm2, Rmax 44.0 pg/mm2, ka 461664.392 M-1s-1, kd 0.336 1/s
  pKD: 6.14
Immobilization level 13000.0 pg/mm2, Rmax 32.0 pg/mm2, ka 718906.653 M-1s-1, kd 0.399 1/s
  pKD: 6.25

## C[C@H]1Oc2c(cccc2C(=O)Nc2ccc3c(c2)CNC3)NC1=O
Immobilization level 10000.0 pg/mm2, Rmax 20.0 pg/mm2, ka 247912.445 M-1s-1, kd 2.654 1/s
  pKD: 4.97
Immobilization level 12000.0 pg/mm2, Rmax 35.0 pg/mm2, ka 236689.654 M-1s-1, kd 1.809 1/s
  pKD: 5.12
Immobilization level 13000.0 pg/mm2, Rmax 26.0 pg/mm2, ka 250555.254 M-1s-1, kd 1.96 1/s
  pKD: 5.11

## O=C(Nc1ccc2c(c1)CNC2)c1cc(Br)cc2[nH]ncc12
Immobilization level 3900.0 pg/mm2, Rmax 38.0 pg/mm2, ka 289981.015 M-1s-1, kd 0.089 1/s
  pKD: 6.51
Immobilization level 4900.0 pg/mm2, Rmax 58.0 pg/mm2, ka 168121.167 M-1s-1, kd 0.102 1/s
  pKD: 6.21
Immobilization level 5500.0 pg/mm2, Rmax 62.0 pg/mm2, ka 169991.939 M-1s-1, kd 0.118 1/s
  pKD: 6.16
Immobilization level 10000.0 pg/mm2, Rmax 73.0 pg/mm2, ka 76775.421 M-1s-1, kd 0.125 1/s
  pKD: 5.79
Immobilization level 12000.0 pg/mm2, Rmax 147.0 pg/mm2, ka 18302.495 M-1s-1, kd 0.037 1/s
  pKD: 5.69
Immobilization level 13000.0 pg/mm2, Rmax 120.0 pg/mm2, ka 46201.966 M-1s-1, kd 0.079 1/s
  pKD: 5.76

## C[C@@H](N)c1ccc(NC(=O)c2cc(Cl)cc3[nH]ncc23)cc1
Immobilization level 3900.0 pg/mm2, Rmax 41.0 pg/mm2, ka 249513.67 M-1s-1, kd 1.946 1/s
  pKD: 5.11
Immobilization level 4900.0 pg/mm2, Rmax 50.0 pg/mm2, ka 225007.554 M-1s-1, kd 1.686 1/s
  pKD: 5.12
Immobilization level 5500.0 pg/mm2, Rmax 61.0 pg/mm2, ka 227099.936 M-1s-1, kd 1.979 1/s
  pKD: 5.06
Immobilization level 10000.0 pg/mm2, Rmax 53.0 pg/mm2, ka 348896.97 M-1s-1, kd 2.109 1/s
  pKD: 5.22
Immobilization level 12000.0 pg/mm2, Rmax 62.0 pg/mm2, ka 212895.642 M-1s-1, kd 1.524 1/s
  pKD: 5.14
Immobilization level 13000.0 pg/mm2, Rmax 66.0 pg/mm2, ka 290082.005 M-1s-1, kd 1.572 1/s
  pKD: 5.27

## CNC(=O)[C@H](Nc1ccc2c(c1)CNC2)c1cc(Cl)cc2[nH]ncc12
Immobilization level 3900.0 pg/mm2, Rmax 42.0 pg/mm2, ka 444409.109 M-1s-1, kd 0.101 1/s
  pKD: 6.65
Immobilization level 4900.0 pg/mm2, Rmax 59.0 pg/mm2, ka 262811.946 M-1s-1, kd 0.117 1/s
  pKD: 6.35
Immobilization level 5500.0 pg/mm2, Rmax 61.0 pg/mm2, ka 294175.896 M-1s-1, kd 0.112 1/s
  pKD: 6.42
Immobilization level 10000.0 pg/mm2, Rmax 56.0 pg/mm2, ka 424251.343 M-1s-1, kd 0.126 1/s
  pKD: 6.53
Immobilization level 12000.0 pg/mm2, Rmax 69.0 pg/mm2, ka 214381.257 M-1s-1, kd 0.135 1/s
  pKD: 6.2
Immobilization level 13000.0 pg/mm2, Rmax 81.0 pg/mm2, ka 342437.146 M-1s-1, kd 0.116 1/s
  pKD: 6.47

## O=C(Nc1ccc2c(c1)CNC2)c1cc(C(F)(F)F)cc2[nH]ccc12
Immobilization level 3900.0 pg/mm2, Rmax 30.0 pg/mm2, ka 544431.648 M-1s-1, kd 0.73 1/s
  pKD: 5.87
Immobilization level 4900.0 pg/mm2, Rmax 46.0 pg/mm2, ka 302890.351 M-1s-1, kd 0.564 1/s
  pKD: 5.73
Immobilization level 5500.0 pg/mm2, Rmax 46.0 pg/mm2, ka 376673.864 M-1s-1, kd 0.583 1/s
  pKD: 5.81
Immobilization level 10000.0 pg/mm2, Rmax 31.0 pg/mm2, ka 377188.867 M-1s-1, kd 0.653 1/s
  pKD: 5.76
Immobilization level 12000.0 pg/mm2, Rmax 50.0 pg/mm2, ka 339395.125 M-1s-1, kd 0.433 1/s
  pKD: 5.89
Immobilization level 13000.0 pg/mm2, Rmax 43.0 pg/mm2, ka 290221.417 M-1s-1, kd 0.559 1/s
  pKD: 5.71

## O=C1CCN(c2cc(Cl)cc(C(=O)Nc3ccc4c(c3)CNC4)c2)C(=O)N1
Immobilization level 10000.0 pg/mm2, Rmax 25.0 pg/mm2, ka 256015.917 M-1s-1, kd 2.294 1/s
  pKD: 5.05
Immobilization level 12000.0 pg/mm2, Rmax 56.0 pg/mm2, ka 218751.029 M-1s-1, kd 1.634 1/s
  pKD: 5.13
Immobilization level 13000.0 pg/mm2, Rmax 29.0 pg/mm2, ka 336624.127 M-1s-1, kd 1.776 1/s
  pKD: 5.28

## CCNCc1ccc(NC(=O)c2cc(Cl)cc3[nH]ncc23)cc1
Immobilization level 3900.0 pg/mm2, Rmax 49.0 pg/mm2, ka 254831.951 M-1s-1, kd 6.984 1/s
  pKD: 4.56
Immobilization level 4900.0 pg/mm2, Rmax 79.0 pg/mm2, ka 107155.284 M-1s-1
  pKD: 4.35
Immobilization level 5500.0 pg/mm2, Rmax 69.0 pg/mm2, ka 175345.198 M-1s-1
  pKD: 4.55
Immobilization level 12000.0 pg/mm2, Rmax 35.0 pg/mm2, ka 320872.936 M-1s-1, kd 4.693 1/s
  pKD: 4.83

## COCCCN1Cc2ccc(NC(=O)c3cc(Cl)cc4[nH]ncc34)cc2C1
Immobilization level 3900.0 pg/mm2, Rmax 42.0 pg/mm2, ka 388632.967 M-1s-1, kd 5.459 1/s
  pKD: 4.85
Immobilization level 4900.0 pg/mm2, Rmax 39.0 pg/mm2, ka 367718.358 M-1s-1, kd 4.612 1/s
  pKD: 4.9
Immobilization level 5500.0 pg/mm2, Rmax 38.0 pg/mm2, ka 400996.136 M-1s-1, kd 4.84 1/s
  pKD: 4.92
Immobilization level 10000.0 pg/mm2, Rmax 39.0 pg/mm2, ka 289414.732 M-1s-1, kd 5.077 1/s
  pKD: 4.76
Immobilization level 12000.0 pg/mm2, Rmax 59.0 pg/mm2, ka 250455.768 M-1s-1, kd 3.882 1/s
  pKD: 4.81
Immobilization level 13000.0 pg/mm2, Rmax 33.0 pg/mm2, ka 234107.52 M-1s-1, kd 2.737 1/s
  pKD: 4.93
